Measured values as given in PubChem BioAssay (NCATS).
Records with an inconclusive call do not appear. Active and inactive are the calls of the source. Calls follow the shape of the dose curve; as a rule, active = well fitted inhibition curve with a large enough effect; inconclusive = small, poorly fitted or top-dose-only effect; inactive = flat fitted curve, though single readings scatter.

Legend:
[1] = system: P94_40; assay: qHTS profiling for inhibitors of Plasmodium falciparum proliferation (AID 504749); also: potency is read from the fitted curve at half-maximal effect; conditions: P. falciparum in erythrocytes, SYBR Green DNA, 72 h; series mostly up to 28.7 µM
Summary of the method: (§1)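 In a 72 h erythrocytic culture (37 C, humidified, 5% CO2) at 2.5% hematocrit and 0.3% starting parasitemia, compounds were tested; SYBR Green I in detergent lysis buffer stained parasite DNA overnight.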

[2] = system: PC15; assay: as above; conditions: P. falciparum in erythrocytes, SYBR Green DNA, 72 h; series mostly up to 28.7 µM
Summary of the method: as §1

[3] = system: TAB109; assay: as above; conditions: P. falciparum in erythrocytes, SYBR Green DNA, 72 h; series mostly up to 28.7 µM
Summary of the method: as §1

[4] = system: W2; assay: as above; conditions: P. falciparum in erythrocytes, SYBR Green DNA, 72 h; series mostly up to 28.7 µM
Summary of the method: as §1

[5] = system: CRL-7250; assay: Cytotoxic Profiling of Annotated Libraries Using Quantitative High-Throughput Screening (AID 1296008); conditions: Five cell lines viability, CellTiter-Glo ATP luminescence, 48-72 h; hits give low values; as to max response: % is scaled to controls: 0 for no effect and ±100 for the full control effect
Summary of the method: (§2)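 Cytotoxicity was measured as CellTiter-Glo ATP luminescence, read after 10 min at room temperature. Compound treatment of the cells lasted 48 or 72 hr at 37 degrees Celsius in a qHTS format.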

[6] = system: HEK293; assay: as above; conditions: Five cell lines viability, CellTiter-Glo ATP luminescence, 48-72 h; max response: hits give low values
Summary of the method: as §2

[7] = system: ECU; assay: qHTS profiling for inhibitors of Plasmodium falciparum proliferation (AID 504749); also: potency is read from the fitted curve at half-maximal effect; conditions: P. falciparum in erythrocytes, SYBR Green DNA, 72 h; series mostly up to 28.7 µM
Summary of the method: as §1

[8] = system: FAB9; assay: as above; conditions: P. falciparum in erythrocytes, SYBR Green DNA, 72 h; series mostly up to 28.7 µM
Summary of the method: as §1

[9] = system: GB4; assay: as above; conditions: P. falciparum in erythrocytes, SYBR Green DNA, 72 h; series mostly up to 28.7 µM
Summary of the method: as §1

[10] = system: HB3; assay: as above; conditions: P. falciparum in erythrocytes, SYBR Green DNA, 72 h; series mostly up to 28.7 µM
Summary of the method: as §1

[11] = system: ICS; assay: as above; conditions: P. falciparum in erythrocytes, SYBR Green DNA, 72 h; series mostly up to 28.7 µM
Summary of the method: as §1

[12] = system: JCK; assay: as above; conditions: P. falciparum in erythrocytes, SYBR Green DNA, 72 h; series mostly up to 28.7 µM
Summary of the method: as §1

[13] = system: N140; assay: as above; conditions: P. falciparum in erythrocytes, SYBR Green DNA, 72 h; series mostly up to 28.7 µM
Summary of the method: as §1

[14] = system: P93_24; assay: as above; conditions: P. falciparum in erythrocytes, SYBR Green DNA, 72 h; series mostly up to 28.7 µM
Summary of the method: as §1

[15] = system: PAD; assay: as above; conditions: P. falciparum in erythrocytes, SYBR Green DNA, 72 h; series mostly up to 28.7 µM
Summary of the method: as §1

[16] = system: PC26; assay: as above; conditions: P. falciparum in erythrocytes, SYBR Green DNA, 72 h; series mostly up to 28.7 µM
Summary of the method: as §1

[17] = system: PC49; assay: as above; conditions: P. falciparum in erythrocytes, SYBR Green DNA, 72 h; series mostly up to 28.7 µM
Summary of the method: as §1

[18] = system: SC27B; assay: as above; conditions: P. falciparum in erythrocytes, SYBR Green DNA, 72 h; series mostly up to 28.7 µM
Summary of the method: as §1

[19] = system: TAB113; assay: as above; conditions: P. falciparum in erythrocytes, SYBR Green DNA, 72 h; series mostly up to 28.7 µM
Summary of the method: as §1

[20] = system: TAB165; assay: as above; conditions: P. falciparum in erythrocytes, SYBR Green DNA, 72 h; series mostly up to 28.7 µM
Summary of the method: as §1
Also: nearly all actives have a fitted effect of over 60% in size.

C/C(=C\C(=O)OCCCCCCCCC(=O)O)C[C@@H]1OC[C@H](C[C@@H]2O[C@H]2[C@@H](C)[C@H](C)O)[C@@H](O)[C@H]1O
active: Potency [1] 0.141 µM | Potency [3] 0.141 µM | Potency [4] 0.19 µM
inactive: Potency [2] | max response [5] 4.39% | max response [6] -15.8%

CCN(CC)C(=S)S
inactive: Potency [7] | Potency [8] | Potency [9] | Potency [10] | Potency [11] | Potency [12] | Potency [13] | Potency [14] | Potency [1] | Potency [15] | Potency [2] | Potency [16] | Potency [17] | Potency [18] | Potency [3] | Potency [19] | Potency [20]

CC(C)(C)c1ccc(CN2CCN(C(c3ccccc3)c3ccc(Cl)cc3)CC2)cc1 (stereo unspecified)
inactive: max response [5] 1.08%

CCCCCCCCCC(=O)NO
inactive: Potency [7] | Potency [8] | Potency [9] | Potency [10] | Potency [11] | Potency [12] | Potency [13] | Potency [14] | Potency [1] | Potency [15] | Potency [2] | Potency [16] | Potency [17] | Potency [18] | Potency [3] | Potency [19] | Potency [20]

C[C@]12CC[C@@H]3c4ccc(OC(=O)c5ccccc5)cc4CC[C@H]3[C@@H]1CC[C@@H]2O
inactive: Potency [7] | Potency [8] | Potency [9] | Potency [10] | Potency [12] | Potency [13] | Potency [14] | Potency [1] | Potency [15] | Potency [2] | Potency [16] | Potency [17] | Potency [18] | Potency [3] | Potency [19] | Potency [20] | outcome [5] | max response [6] -10%
active: Potency [11] 11.2 µM | Potency [4] 10.7 µM

CCCCC[C@H](O)/C=C/[C@H]1[C@H](O)CC(=O)[C@@H]1C/C=C\CCCC(=O)O
inactive: Potency [7] | Potency [8] | Potency [9] | Potency [10] | Potency [11] | Potency [12] | Potency [13] | Potency [14] | Potency [1] | Potency [15] | Potency [2] | Potency [16] | Potency [17] | Potency [18] | Potency [3] | Potency [19] | Potency [20]

C=C1CC[C@H](O)CC1=C/C=C1\CCC[C@]2(C)[C@@H]([C@H](C)/C=C/[C@H](C)C(C)C)CC[C@@H]12
inactive: max response [5] -11.3%

S=C=Nc1ccc(N=C=S)cc1
inactive: Potency [7] | Potency [8] | Potency [9] | Potency [10] | Potency [11] | Potency [12] | Potency [13] | Potency [14] | Potency [1] | Potency [15] | Potency [2] | Potency [16] | Potency [17] | Potency [18] | Potency [3] | Potency [19] | Potency [20]

Cc1ncc(COP(=O)(O)O)c(CN)c1O
inactive: Potency [7] | Potency [8] | Potency [9] | Potency [10] | Potency [11] | Potency [12] | Potency [13] | Potency [14] | Potency [1] | Potency [15] | Potency [2] | Potency [16] | Potency [17] | Potency [18] | Potency [3] | Potency [19] | Potency [20]

CC(C)(C)CC(C)(C)c1cc(Cc2cc(C(C)(C)CC(C)(C)C)cc(-n3nc4ccccc4n3)c2O)c(O)c(-n2nc3ccccc3n2)c1
inactive: Potency [7] | Potency [8] | Potency [9] | Potency [10] | Potency [11] | Potency [12] | Potency [13] | Potency [14] | Potency [1] | Potency [15] | Potency [2] | Potency [16] | Potency [17] | Potency [18] | Potency [3] | Potency [19] | Potency [20] | Potency [4]

CN(C)CCCSc1ccccc1NC(=O)/C=C/c1ccccc1
active: Potency [4] 6.01 µM
inactive: Potency [7] | Potency [8] | Potency [10] | Potency [11] | Potency [12] | Potency [13] | Potency [14] | Potency [1] | Potency [15] | Potency [2] | Potency [16] | Potency [17] | Potency [18] | Potency [19] | Potency [20] | max response [5] -4.07%

CC(C)[C@@H](N)C(=O)O
inactive: Potency [7] | Potency [8] | Potency [9] | Potency [10] | Potency [11] | Potency [12] | Potency [13] | Potency [14] | Potency [1] | Potency [15] | Potency [2] | Potency [16] | Potency [17] | Potency [18] | Potency [3] | Potency [19] | Potency [20]

c1ccc2c(c1)OCC(CN1CCCCC1)O2 (stereo unspecified)
inactive: Potency [7] | Potency [8] | Potency [9] | Potency [10] | Potency [11] | Potency [12] | Potency [13] | Potency [14] | Potency [1] | Potency [15] | Potency [2] | Potency [16] | Potency [17] | Potency [18] | Potency [3] | Potency [19] | Potency [20]

O=P(O)(O)O
inactive: Potency [7] | Potency [8] | Potency [9] | Potency [10] | Potency [11] | Potency [12] | Potency [13] | Potency [14] | Potency [1] | Potency [15] | Potency [2] | Potency [16] | Potency [17] | Potency [18] | Potency [3] | Potency [19] | Potency [20] | Potency [4]

O=C1c2ccccc2C(=O)C1c1ccc(F)cc1
inactive: Potency [7] | Potency [8] | Potency [9] | Potency [10] | Potency [11] | Potency [12] | Potency [13] | Potency [14] | Potency [1] | Potency [15] | Potency [2] | Potency [16] | Potency [17] | Potency [18] | Potency [3] | Potency [19] | Potency [20]

OC/C=C/c1ccccc1
inactive: Potency [7] | Potency [8] | Potency [9] | Potency [10] | Potency [11] | Potency [12] | Potency [13] | Potency [14] | Potency [1] | Potency [15] | Potency [2] | Potency [16] | Potency [17] | Potency [18] | Potency [3] | Potency [19] | Potency [20]

C=CC(C)(O)CC/C=C(\C)CCC=C(C)C (stereo unspecified)
inactive: Potency [7] | Potency [8] | Potency [9] | Potency [10] | Potency [11] | Potency [12] | Potency [13] | Potency [14] | Potency [1] | Potency [15] | Potency [2] | Potency [16] | Potency [17] | Potency [18] | Potency [3] | Potency [19] | Potency [20]

COc1ccc2nc(NC(=O)Nc3ccccc3)sc2c1
inactive: Potency [7] | Potency [8] | Potency [10] | Potency [12] | Potency [14] | Potency [1] | Potency [15] | Potency [2] | Potency [16] | Potency [17] | Potency [18] | Potency [3] | Potency [19] | max response [5] 1.89%
active: Potency [11] 7.94 µM
